PubChem BioAssay
Values without a mark were called inactive. Active and inactive are the calls of the source. Rule as the data show it, unless noted: active = inhibition above about 28%; inactive = the rest.

What was measured:
[1] = StAR promoter reporter inhibitors, counter-screen for LRH-1 inverse agonist project, cell-based, luminescence, high throughput (AID 651611); settings: StAR promoter luciferase reporter counterscreen, at 3.6 µM, hits give high values
[2] = biological target: Nuclear receptor subfamily 5 group A member 2 (Homo sapiens) (UniProt O00482); test: LRH-1 (NR5A2) inverse agonists, retest, confirmation, cell-based, luminescence (AID 651613; in the data active = inhibition above about 42%;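 also: HEK293T cells co-transfected with LRH-1 and StAR promoter luciferase reporter; 0% = vehicle wells and 100% = parental cells lacking receptor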); settings: cell-based LRH-1 luciferase reporter, inverse agonism; at 3.6 µM; hits give high values
Nuclear receptor subfamily 5 group A member 2 (Homo sapiens), sequence (O00482 whole entry, looked up): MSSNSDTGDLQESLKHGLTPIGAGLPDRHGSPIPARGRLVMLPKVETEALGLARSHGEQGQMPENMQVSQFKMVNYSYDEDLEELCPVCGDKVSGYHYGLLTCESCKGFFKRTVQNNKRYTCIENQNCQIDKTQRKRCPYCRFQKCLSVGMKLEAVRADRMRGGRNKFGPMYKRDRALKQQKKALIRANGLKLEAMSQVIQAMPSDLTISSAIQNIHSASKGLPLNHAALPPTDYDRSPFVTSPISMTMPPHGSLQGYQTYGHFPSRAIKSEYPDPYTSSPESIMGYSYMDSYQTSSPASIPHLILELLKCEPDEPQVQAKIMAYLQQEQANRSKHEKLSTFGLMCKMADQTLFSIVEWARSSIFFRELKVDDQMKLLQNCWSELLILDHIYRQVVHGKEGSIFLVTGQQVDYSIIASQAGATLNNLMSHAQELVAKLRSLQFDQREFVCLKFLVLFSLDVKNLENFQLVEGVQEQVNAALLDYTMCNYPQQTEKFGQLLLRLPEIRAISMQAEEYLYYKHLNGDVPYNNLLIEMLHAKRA

[3] = biological target: Steroidogenic factor 1 (Homo sapiens) (UniProt Q13285); test: SF1 (NR5A1) inverse agonists, counter-screen for LRH-1 inverse agonist project, cell-based, luminescence, high throughput (AID 651614; in the data active = inhibition above about 44%;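 also: cells cotransfected with StAR promoter reporter and SF1 expression vector; 0% = vehicle on cells with receptor and 100% = vehicle on cells lacking receptor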); settings: cell-based SF1 luciferase reporter, at 3.6 µM, hits give high values
Steroidogenic factor 1 (Homo sapiens), sequence (Q13285 whole entry, looked up, the tested form may be a part): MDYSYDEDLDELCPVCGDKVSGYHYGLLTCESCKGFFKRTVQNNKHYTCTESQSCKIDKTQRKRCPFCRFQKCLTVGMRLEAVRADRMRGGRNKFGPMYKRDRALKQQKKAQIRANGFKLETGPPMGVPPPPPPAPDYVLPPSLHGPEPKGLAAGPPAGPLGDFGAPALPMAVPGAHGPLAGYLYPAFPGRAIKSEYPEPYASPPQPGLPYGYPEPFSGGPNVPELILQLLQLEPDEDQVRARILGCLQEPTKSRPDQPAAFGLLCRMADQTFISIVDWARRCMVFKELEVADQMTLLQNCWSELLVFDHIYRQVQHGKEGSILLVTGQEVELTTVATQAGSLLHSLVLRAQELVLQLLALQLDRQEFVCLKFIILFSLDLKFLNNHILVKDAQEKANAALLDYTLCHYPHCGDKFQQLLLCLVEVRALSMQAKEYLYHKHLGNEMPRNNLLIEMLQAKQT

[4] = VP16 transactivation reporter inhibitors, counter-screen for LRH-1 inverse agonist project, cell-based, luminescence, high throughput (AID 651615; in the data active = inhibition above about 33%); settings: Gal4-VP16 luciferase reporter cells, at 3.6 µM, hits give high values

SMILES | inhibition [1] | inhibition [2] | inhibition [3] | inhibition [4]
NC(=O)C1CCN(C(=O)COc2ccc3c4c(c(=O)oc3c2)CCCC4)CC1 | 12.7% | 59.3% (active) | 50.3% (active) | -6.57%
O=C(COC(=O)c1ccc(S(=O)(=O)N2CCCC2)cc1)Nc1ccc(N2CCOCC2)cc1 | 18.1% | 48.5% (active) | 57.4% (active) | -7.59%
COc1cccc(C(NC(C)=O)c2ccc3cccnc3c2O)c1 (stereo not drawn) | 74.9% (active) | 89.8% (active) | 76.5% (active) | 76.3% (active)
O=C(COC(=O)CCN1C(=O)C2CC=CCC2C1=O)NCCc1ccccc1 (stereo not drawn) | 11.9% | 40.1% | 44.8% (active) | 3.03%
CC(=O)/C(=N/Nc1ccccc1[N+](=O)[O-])N1CCCc2ccccc21 | 17.5% | 49.2% (active) | 52.1% (active) | 22.7%
O=C(Nc1ccc2oc(-c3ccncc3)nc2c1)c1ccc([N+](=O)[O-])o1 | 34.1% (active) | 63.7% (active) | 66.2% (active) | -13.7%
O=C(N/N=C/c1c[nH]c2ccccc12)c1[nH]c2ccc(Br)cc2c1-c1ccccc1 | 52.3% (active) | 38% | 57% (active) | 33.6% (active)
CC(=O)Nc1sc2c(c1-c1nc3ccccc3s1)CN(C(C)C)CC2 | 36.6% (active) | 66.4% (active) | 61.1% (active) | 80.7% (active)
Cc1ccc(N2CC(C(=O)Nc3nc4ccc(S(C)(=O)=O)cc4s3)CC2=O)cc1 (stereo not drawn) | 12.4% | 52.6% (active) | 48.4% (active) | -0.21%
COC(=O)c1c(NC(=O)c2cccc(N3C(=O)CCC3=O)c2)sc2c1CCN(C(C)=O)C2 | 19.6% | 65.5% (active) | 49.8% (active) | -30.4%
CCN1C(=O)c2cccc3c(N)ccc1c23 | 33.4% (active) | 58.6% (active) | 46% (active) | -37.8%
Cc1cccc(NC(=O)c2ccc([N+](=O)[O-])o2)c1C | 24.6% | 64.2% (active) | 60.4% (active) | -8.95%
COc1cc(NC(=O)c2ccc([N+](=O)[O-])o2)ccc1NC(=O)c1ccco1 | 28.8% (active) | 62.5% (active) | 67% (active) | -17.9%
O=C(Cc1ccc(Cl)cc1Cl)Nc1ccncc1Cl | 16.4% | 65.9% (active) | 70% (active) | 47.1% (active)
Cc1ccc(Sc2ccc(NC(=O)CCl)cc2)cc1C | 0.02% | 52.6% (active) | 56.5% (active) | -14.4%
Oc1cccc(Nc2nc(N3CCOCC3)nc(N3CCOCC3)n2)c1 | 24.7% | 45% (active) | 21.6% | 21%
Cc1ccc(-c2nn3c(C)nnc3s2)cc1NC(=O)c1cccs1 | 17.1% | 67.5% (active) | 69.4% (active) | -15.2%
O=C(Nc1ccc2[nH]c(=O)[nH]c2c1)c1ccc([N+](=O)[O-])o1 | 7.96% | 65.1% (active) | 65.8% (active) | -11.8%
CN(C)CCNC(=O)c1cccc2nc3cccc(F)c3nc12 | 63.9% (active) | 81.5% (active) | 72.1% (active) | 55% (active)
Cc1ccc(CNC(=O)COc2ccc(C(=O)c3ccc(F)cc3)cc2)cc1 | 17.6% | 51% (active) | 35.8% | -11.9%
Cc1ccc(NC(=O)CSc2nnc(-c3n[nH]c4ccccc34)n2-c2ccccc2)c(C)c1 | 3.14% | 60.5% (active) | 60.3% (active) | 4.59%
CCOc1ccc(NC(=O)CSc2nnc(CNC(=O)c3cccs3)o2)cc1 | 20% | 60.3% (active) | 59.6% (active) | -0.65%
COc1ccc(CN(C)C(=O)CCl)cc1 | 14.9% | 53.5% (active) | 52.9% (active) | -5.19%
Cc1cccc2cc(C#N)c(SCC(=O)N3CC(=O)Nc4ccccc43)nc12 | 53.7% (active) | 23.3% | 38.1% | 38.5% (active)
O=C(Cn1ccc(=O)[nH]c1=O)c1ccc([N+](=O)[O-])o1 | 13.1% | 14.3% | 14.9% | -16.8%
N#Cc1c(N)c(C#N)c(-c2ccc(O)cc2)c2c1CCCC2 | 6.6% | 57.8% (active) | 53.8% (active) | 9.21%

SMILES | inhibition [1] | inhibition [2] | inhibition [3] | inhibition [4]
Clc1ccccc1-c1nc(N/N=C/c2cccnc2)c2ccccc2n1 | 6.03% | 52.3% (active) | 53.3% (active) | -7.84%
Cc1ccc(CNC(=O)CN2C(=O)NC3(CCCC3)C2=O)cc1 | 5.83% | 33.5% | 43.7% (active) | 0.14%
Cc1c(C(=O)N(Cc2ccc(F)cc2)C2CCS(=O)(=O)C2)oc2ccccc12 (stereo not drawn) | 36.8% (active) | 8.94% | 31.4% | -5.18%
COc1ccc(OC)c(NS(=O)(=O)c2ccc(SC)cc2)c1 | 37.9% (active) | 55% (active) | 54.2% (active) | 14.8%
COc1ccc(-n2c(SCC(=O)NCc3ccco3)nc3sc4c(c3c2=O)CCN(C)C4)cc1 | -6.62% | -2.89% | 11% | -5.24%
O=c1[nH]c(Nc2ccc3c(c2)OCCO3)nnc1Cc1ccccc1 | 0.14% | 59.5% (active) | 37.8% | -12.8%
Cc1cccc(-n2ncc3c2CCCC3NC(=O)C2(C(N)=O)CC2)c1C (stereo not drawn) | 16.4% | 55% (active) | 48.4% (active) | 50% (active)
COc1ccc(NC(=O)/C(Cl)=C(/Cl)S(=O)Cc2ccc(Cl)cc2)cn1 (stereo not drawn) | 58% (active) | 91.7% (active) | 84.6% (active) | 89.5% (active)
COc1ccc(NC(=O)CN2C(=O)C(C)SC(C)C2=O)c(OC)c1 (stereo not drawn) | 4.55% | 44% (active) | 49% (active) | 11.3%
CC(=O)Nc1cc(-c2ccc(S(C)(=O)=O)cc2)cn2c(-c3ccc(F)c(Cl)c3)cnc12 | 12.9% | 61.1% (active) | 51.7% (active) | 3.98%
CC1SC(C)C(=O)N(CC(=O)Nc2ccc3c(c2)OCO3)C1=O (stereo not drawn) | 8.81% | 49.1% (active) | 36.9% | -7.59%
O=C(Nc1ccccc1C(=O)NCCCn1ccnc1)c1ccccc1 | 14.8% | 53.6% (active) | 42.1% | -3.84%
COc1ccccc1N1CCN(C(=O)CSc2nc3ccccc3o2)CC1 | -10.2% | 30.2% | 35.1% | -19.8%
CC1CCC2(CC1)NC(=O)N(CC(=O)Nc1ccc(N3CCOCC3)cc1)C2=O (stereo not drawn) | 11.8% | 45.8% (active) | 37.4% | -8.77%
Cc1onc(-c2ccccc2Cl)c1-c1nc(-c2ccncc2)no1 | 7.38% | 58.1% (active) | 52.9% (active) | 18.2%
COC(=O)CNc1nc(-c2cccnc2)nc2ccccc12 | 16.8% | 44.6% (active) | 42.2% | -0.85%
Cc1cc(-c2nn3c(-c4ccccc4)nnc3s2)c2ccccc2n1 | 7.3% | 38.6% | 22.6% | -31.6%
CC(=O)N1CCc2c(sc(NC(=O)Cc3ccc(F)cc3)c2C#N)C1 | 21.4% | 65.3% (active) | 57.6% (active) | -35.5%
CCOC(=O)c1ccc(NC(=O)CSc2nnc(COc3ccccc3OC)n2C)cc1 | -2.53% | 40.4% | 35.7% | -6.59%
O=C(CN1C(=O)NC2(CCCCCC2)C1=O)Nc1ccc([N+](=O)[O-])cc1 | 25.1% | 63.1% (active) | 59.6% (active) | 9.06%
O=C(Nc1ccc(N2CCN(C(=O)c3cccs3)CC2)cc1)c1ccc([N+](=O)[O-])o1 | 43.4% (active) | 67.3% (active) | 70.4% (active) | 7.47%
Cc1ccc(CN2CCC[C@]3(N[C@H](c4ccc(C(F)(F)F)cc4)[C@@H]4C(=O)N(Cc5ccccc5)C(=O)[C@@H]43)C2=O)cc1 | -2.71% | 24.8% | 28.4% | 22%
CCCCNC(=O)CSc1nc2ccc(NC(=O)CSc3nnc(COc4ccccc4C)n3C)cc2s1 | 2.43% | 61.2% (active) | 61.3% (active) | -5.17%
CC1OC(CC(=O)O)CC2=C1C(=O)c1c(O)cccc1C2=O (stereo not drawn) | 95.4% (active) | 111% (active) | 98.2% (active) | 95.8% (active)
CC(Oc1ccc(S(=O)(=O)N2CCCC2)cc1[N+](=O)[O-])C(=O)NC(C)c1ccccc1 (stereo not drawn) | 4.94% | 52.3% (active) | 50.8% (active) | 1.83%
CCn1c(SCC(=O)Nc2ccc(Cl)cc2)nnc1C1CC1 | 14% | 50.6% (active) | 50% (active) | 6.77%
